Assay outcomes deposited in PubChem BioAssay by several laboratories.
MCL1-BIM inh – inhibitors of human MCL1 binding to BIM-BH3 peptide; AID 2057; GST-MCL1 / FITC-Bim-BH3 fluorescence polarization; 320,000 compounds, 0.68% hits; inhibition, % at 10.9 µM; Q07820;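 active means inhibition above the mean inhibition of all tested compounds plus 3 SD, set per campaign, cut at about 40% in these data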;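 further: 0% = DMSO wells and 100% = unlabeled Bim-BH3 peptide control; higher means more loss of mP so more displacement of Bim peptide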
Target sequence (Q07820 whole entry, looked up): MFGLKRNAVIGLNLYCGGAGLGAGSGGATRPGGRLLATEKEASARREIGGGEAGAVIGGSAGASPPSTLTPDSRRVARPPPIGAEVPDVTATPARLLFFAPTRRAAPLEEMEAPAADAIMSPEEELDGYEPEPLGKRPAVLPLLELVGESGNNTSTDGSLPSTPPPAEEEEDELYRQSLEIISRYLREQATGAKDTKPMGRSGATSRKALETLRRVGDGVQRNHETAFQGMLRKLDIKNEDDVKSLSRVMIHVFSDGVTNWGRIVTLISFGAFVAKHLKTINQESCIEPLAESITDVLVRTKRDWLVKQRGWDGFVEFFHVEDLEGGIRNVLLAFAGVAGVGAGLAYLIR
GLD-1 RNA inh – GLD-1-TGE RNA interaction inhibition (C. elegans); Q17339; purified GLD-1 + fluorescein TGE RNA, fluorescence polarization; inhibition, % at 5.96 µM; 320,000 compounds, 0.44% hits;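 active means percent inhibition above a per-plate cutoff, the plate mean of test compounds plus 3 SD, cut at about 30% in these data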;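 further: 0% = DMSO wells with GLD-1 and probe and 100% = wells lacking GLD-1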
Mcl1 Noxa PPI – Mcl-1/Noxa interaction inhibition. Q07820. TR-FRET Mcl-1/Noxa peptide binding, 2 h. inhibition, % at 21.7 µM. 220,000 compounds, 1.5% hits. AID 1022;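 active means compounds that cut the protein-peptide binding signal by more than 50% relative to plate controls in a single-dose test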;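 further: His-tagged Mcl-1 with rhodamine Noxa BH3 peptide and terbium anti-His antibody; 0% = Mcl-1 plus Noxa peptide wells and 100% = peptide-only wells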
Bcl-xL primary – Bcl-xL (human) inhibition; Q07817; GST-Bcl-xL / FITC-Bim BH3 peptide fluorescence polarization; inhibition, % at 10.9 µM; 320,000 compounds, 0.7% hits;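 active means inhibition above the mean of all tested compounds plus 3 SD, cutoff set per campaign, cut at about 30% in these data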;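 further: 0% = DMSO wells and 100% = unlabeled Bim-BH3 peptide competitor; inhibitors lower millipolarization by displacing the labeled peptide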
Target sequence (Q07817 whole entry, looked up): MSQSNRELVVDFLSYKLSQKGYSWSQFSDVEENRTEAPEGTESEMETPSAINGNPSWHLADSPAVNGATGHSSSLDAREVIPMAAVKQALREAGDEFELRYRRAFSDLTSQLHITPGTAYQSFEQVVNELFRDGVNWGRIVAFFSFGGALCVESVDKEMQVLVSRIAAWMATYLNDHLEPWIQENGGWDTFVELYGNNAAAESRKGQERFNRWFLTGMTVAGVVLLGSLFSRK
Mcl1 Bid PPI – disrupts binding of human Mcl-1 to Bid peptide. 220,000 compounds, 0.97% hits. TR-FRET Mcl-1/Bid-Dy647 peptide binding, 1536-well. Q07820. AID 1021. inhibition, % at 21.7 µM;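 active means compounds that cut the binding signal by more than half at the single screening dose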;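 further: His-tagged Mcl-1 with europium anti-His antibody binding Bid BH3 peptide; 0% = Mcl-1 plus peptide wells and 100% = peptide-only wells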
Bim-Mcl-1 – human Bim-Mcl-1 interaction inhibition | Q07820 | inhibition, % at 10 µM | 190,000 compounds, 0.1% hits | Bead-based flow cytometry, Bim peptide-Mcl-1 binding | AID 1009; in the data active means inhibition above about 40%;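 further: 0% = no compound tracer wells and 100% = peptide blocker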
* marks the source's active call; other numbers are inactive results; / = no result given. In the library only some 2.3% were active in any assay of this set; here they are far more common.

SMILES	MCL1-BIM inh	GLD-1 RNA inh	Mcl1 Noxa PPI	Bcl-xL primary	Mcl1 Bid PPI	Bim-Mcl-1
COc1ccc(S(=O)(=O)N2CCC(C(=O)NN3CCCCC3)CC2)cc1OC	7	2	/	1	/	/
CC(=O)Nc1ccc(C=NNc2ccc([N+](=O)[O-])cc2S(=O)(=O)Nc2ccccc2C(=O)O)cc1	/	1	/	/	/	/
CCc1nc2ccccc2c(=O)n1/N=C/c1ccc(Cl)cc1	-1	0	/	0	/	/
CS(=O)(=O)C1=NSC2=NC(=O)/C(=C\c3cccn3-c3ccc(Cl)cc3)C(=N)N21	17	14	92*	19	-14	14
CC(=O)NNC(=O)c1sc(=S)n2c1[nH]c(=O)c1sccc12	26	3	68*	9	-20	-7
CC1CC(C)CN(CCCNC(=O)C2CCCN(S(=O)(=O)N3CC(C)CC(C)C3)C2)C1 (centres undefined)	5	-1	/	5	/	/
Cc1cc(C(=O)NC2CCCc3c2cnn3-c2cccc(C)c2C)n(C)n1 (centres undefined)	3	4	/	5	/	/
O=C1c2ccccc2OC2(C=Cc3ccccc3O2)N1Cc1ccccc1 (centres undefined)	-5	6	17	-1	-11	-1
CSCCC(NC(=O)COc1ccccc1)C(=O)N(C)Cc1ccc(Cl)cc1Cl (centres undefined)	4	2	/	2	/	/
Cc1nnc2ccc(-c3ccc(NS(C)(=O)=O)cc3)nn12	5	7	9	4	-28	3
O=C1OC(C(=O)NCc2ccccc2)Cc2ccccc21 (centres undefined)	4	0	-1	-2	-30	0
COc1ccc(C(CC(=O)N2CCCC(C)C2)c2c(OC)cc(OC)c3c(-c4ccccc4)cc(=O)oc23)cc1 (centres undefined)	20	9	59*	1	-103	/
COCCCn1c(=O)/c(=C\c2ccccc2OC(F)F)s/c1=C(/C#N)C(=O)NCCOC	5	2	0	6	-21	/
COc1ccc(C(=O)N/N=C/c2c[nH]c3ccccc23)cc1	11	-1	/	3	/	/
Cc1ccc2oc(=O)c3cnn(CC(=O)NC4CCCCC4C)c3c2c1 (centres undefined)	9	6	-6	2	65*	0
O=C1Nc2ccccc2C1=Nc1ccc(F)cc1	7	6	/	10	/	/
COc1ccc(NC(=O)c2ccco2)cc1NC(=O)c1c(OC)cccc1OC	-6	0	/	1	/	/
COc1cccc(-c2csc(N3CCN(C(=S)Nc4cccc(Cl)c4)CC3)n2)c1	12	1	-5	1	89*	0
COC(=O)c1sc(N2C(=O)c3oc4ccccc4c(=O)c3C2c2cccc(O)c2)nc1C (centres undefined)	5	-4	18	5	58*	/
O=C(O)C1Nc2c(O)cccc2C2C=CCC12 (centres undefined)	90*	3	115*	62*	86*	-2
Cn1c(=O)c2sccc2n2c(CCCC(=O)N3CCCCC3)nnc12	4	-1	/	1	/	/
CS(=O)(=O)c1ccc(-c2sc3cc4c(cc3c2C(=O)NN2CCOCC2)OCO4)cc1	/	-3	/	/	/	/
CCC1(CC)NC(=O)N(CC(=O)N2N=C(c3ccc(Cl)cc3)CC2c2ccco2)C1=O (centres undefined)	0	3	2	-4	-5	1
CC(=O)Nc1scc(C)c1-c1nc2ccccc2s1	-1	5	-3	-4	-8	/
COc1ccc(/C=N\NC(=O)c2cc(O)c(O)c(O)c2)cc1CN1CCN(c2ccc(F)cc2)CC1	17	-1	70*	21	-38	0
SMILES	MCL1-BIM inh	GLD-1 RNA inh	Mcl1 Noxa PPI	Bcl-xL primary	Mcl1 Bid PPI	Bim-Mcl-1
N#Cc1cccc(S(=O)(=O)NCC(=O)NCc2ccc3c(c2)OCO3)c1	7	2	/	1	/	/
O=C(NC1CC1)c1cc(-c2ccco2)nc2ccccc12	/	/	105*	/	39	/
O=c1c(O)c(-c2ccccc2)oc2cc(O)cc(O)c12	/	6	/	/	/	/
Nc1c2c(nc3ccccc13)CCCC2	-2	3	51*	-4	8	-2
CCCN1CCc2c(sc3nc(SC)n(-c4ccccc4)c(=O)c23)C1	11	2	/	27	/	/
Cc1ccc(/C=N/NC(=O)NC23CC4CC(CC(C4)C2)C3)o1	-7	-3	/	-2	/	/
CCSc1ncc(/C=N/Nc2ccccc2)n1C	0	-5	15	3	7	-1
Clc1ccccc1CN1CCC(Cc2ccccc2)CC1	2	4	20	3	54*	-3
CC(C(=O)N1CCc2ccccc21)N(C)CC(=O)Nc1cccc(F)c1 (centres undefined)	-8	-2	/	-13	/	/
CC[C@H](C)NC(=O)c1ccc(Cn2c(=S)[nH]c3c([nH]c4ccc(OC)cc43)c2=O)cc1	2	0	76*	-1	27	-14
CN(C)/C=C/C(=O)c1ccc(Cl)cc1Cl	-6	5	1	4	-39	0
COc1ccc(C(=O)N2CCN(CCc3ccccc3)CC2)cc1[N+](=O)[O-]	0	2	/	4	/	/
Cc1ccccc1/C=N/Nc1ccnc2cc(Cl)ccc12	1	-2	98*	-5	52*	4
O=C(NC1CC(=O)N(c2ccc3c(c2)OCCO3)C1)N1CCC(O)CC1 (centres undefined)	-8	2	/	5	/	/
COc1ccc(S(=O)(=O)NCc2ccccn2)cc1NC(=O)c1ccccc1C	12	1	/	3	/	/
Nc1nc(Nc2cccc(F)c2)nc(N2CCOCC2)c1[N+](=O)[O-]	2	1	10	-2	77*	/
CC(C)Oc1ccc(CN2CCCC(CO)(Cc3ccc(F)cc3)C2)cc1 (centres undefined)	46*	5	/	36*	/	/
C[C@@H]1O[C@@H](Oc2c(-c3cc(O)c(O)c(O)c3)oc3cc(O)cc(O)c3c2=O)[C@H](O)[C@H](O)[C@H]1O	24	1	54*	18	-20	0
Cc1ccc(CNC(=O)c2cccc3c2C(=O)c2ccc(N4CCCCC4)cc2S3(=O)=O)cc1	-87	71*	/	-27	/	/
Cn1c(=O)c2c(nc(CN3CCN(Cc4ccccc4)CC3)n2Cc2ccccc2)n(C)c1=O	/	/	13	/	-12	0
CCOC(=O)c1cc(-c2nnc(-c3ccc(Cl)cc3)o2)c(C)nc1C	3	5	6	2	-11	40*
O=C(NCc1ccco1)c1ccccc1SCC(=O)N1CCCC1	12	-2	/	3	/	/
C=C(CCC(=O)c1ccccc1)C(=O)c1ccccc1	7	14	22	85*	11	-3
